NTMT1 inhibitor = NTMT1 methyltransferase inhibition; Q9BV86; NTMT1 MTase-Glo SAH luminescence, purified enzyme; Potency, µM (series often up to 114 µM), actives largely listed as inhibitors; 2.5% of 59,000 active; AID 1645870; also: nearly all actives have a fitted effect of over 65% in size
HTT-AS promoter = activators of huntingtin-antisense promoter activity. HEK293 HTT-AS promoter firefly luciferase reporter, 24 h; response scale: percent change from vehicle, -100% = no light. 0.24% of 48,000 active. Potency, µM (series often up to 57.5 µM), actives largely listed as activators; also: nearly all actives have a fitted effect of over 55% in size
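HEK293 cells carrying firefly luciferase reporters were seeded at 2,500 per well in Opti-MEM and cultured for 24 h. They were then treated with compounds at up to 57.5 uM final for 24 h at 37 degrees C before Dual-Glo luminescence readout.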
HTT promoter inh = inhibits huntingtin promoter activity | Potency, µM (doses to about 57.5 µM), most hits filed as inhibitors | 0.93% of 48,000 active | HEK293 HTT promoter firefly luciferase reporter, 24 h; also: nearly all actives have a fitted effect of over 50% in size
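HEK293 Fluc reporter, 2,500 cells/well, 24 h pre-culture; cpds up to 57.5 uM final, 24 h 37 degrees C; Dual-Glo, 10 min RT; normalized vehicle = 0%, zero RLU = -100%.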
FH mod = Identification of activators of human fumarate hydratase by quantitative high-throughput screening. Fumarate hydratase, mitochondrial (Homo sapiens), P07954. FH coupled MDH/diaphorase resazurin fluorescence, 15 min. Potency, µM (doses to about 79.9 µM), most hits filed as inhibitors. 0.22% of 54,000 active. AID 1347055, 2019; also: the screen sought activators but most active calls are inhibition curves; nearly all actives have a fitted effect of over 45% in size
Target sequence (P07954 whole entry, looked up): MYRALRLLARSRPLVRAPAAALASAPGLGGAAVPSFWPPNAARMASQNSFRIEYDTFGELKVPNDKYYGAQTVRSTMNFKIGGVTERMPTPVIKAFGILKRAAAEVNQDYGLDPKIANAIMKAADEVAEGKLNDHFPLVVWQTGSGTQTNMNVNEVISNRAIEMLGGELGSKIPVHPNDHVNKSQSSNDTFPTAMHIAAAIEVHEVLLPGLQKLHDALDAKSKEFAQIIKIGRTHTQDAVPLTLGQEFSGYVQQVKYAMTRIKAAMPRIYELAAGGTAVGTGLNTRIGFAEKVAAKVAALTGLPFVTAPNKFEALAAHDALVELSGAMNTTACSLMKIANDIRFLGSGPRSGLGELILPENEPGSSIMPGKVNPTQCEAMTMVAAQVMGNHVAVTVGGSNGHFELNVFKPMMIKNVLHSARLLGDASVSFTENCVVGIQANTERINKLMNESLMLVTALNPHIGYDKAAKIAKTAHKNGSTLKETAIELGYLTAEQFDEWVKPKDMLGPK
DYRK1A KinaseGlo = human DYRK1A kinase inhibition by ATP depletion readout. Potency, µM (series often up to 76.9 µM), hits mostly inhibitors. AID 2705. 80% of 100 active. shares compounds with NTMT1 inhibitor. recombinant DYRK1A, Kinase-Glo ATP depletion luminescence
CLK4 KinaseGlo = confirmation of human CLK4 kinase inhibitors, SAR round 2; shares compounds with NTMT1 inhibitor; recombinant Clk4, Kinase-Glo ATP luminescence, 4.5 h; Potency, µM (series often up to 76.9 µM), hits mostly inhibitors; 90% of 90 active
Sfp qHTS opt = Sfp PPTase inhibition, chemistry optimization. 78% of 230 active. purified Sfp PPTase enzyme activity, qHTS. shares compounds with NTMT1 inhibitor. Potency, µM (doses to about 114 µM), most hits filed as inhibitors
Bsub HM489 growth = Sfp PPTase inhibitors: growth inhibition of B. subtilis HM489 | Potency, µM (titrated, usually from 114 µM), hits mostly inhibitors | 50% of 220 active | AID 540353 | shares compounds with NTMT1 inhibitor | B. subtilis HM489 (acpS-) growth, BacTiter-Glo, 5 h
Sfp gel opt = inhibits B. subtilis Sfp PPTase in gel assay; shares compounds with NTMT1 inhibitor; purified Sfp PPTase, gel-based product detection; Potency, µM (series often up to 250 µM), usual class: inhibitors; 54% of 220 active; AID 540355
Sfp SAR2 = Sfp phosphopantetheinyl transferase inhibition, SAR round 2; Potency, µM (top dose mostly 57.1 µM), most hits filed as inhibitors; purified Sfp enzyme, PPTase activity, qHTS; shares compounds with NTMT1 inhibitor; 87% of 230 active; AID 602370
HSD17B4 counter = inhibits human HSD17B4, off-target for HPGD inhibitors | shares compounds with NTMT1 inhibitor | purified HSD17B4, estradiol/NAD+, NADH fluorescence | Potency, µM (highest dose often 57.1 µM), actives largely listed as inhibitors | 10% of 230 active
ALDH1A1 counter = counter-screen for HPGD inhibitors: human ALDH1A1 inhibition; Potency, µM (doses to about 57.1 µM), hits mostly inhibitors; shares compounds with NTMT1 inhibitor; 93% of 230 active; recombinant ALDH1A1, NADH fluorescence, propionaldehyde/NAD+
NNMT inh = blocks human NNMT methyltransferase | NNMT MTase-Glo luminescence, SAH detection | 10% of 120 active | Potency, µM (top dose mostly 57.1 µM), most hits filed as inhibitors | AID 1645878 | shares compounds with NTMT1 inhibitor
A number is an active result; . = inactive; ? = inconclusive; / = not tested or not shown; [ ] = dose if it differs, or a comment. An excerpt weighted towards active compounds, which were near 2.6% of everything screened. Calls follow the shape of the dose curve; as a rule, active = well fitted curve in the direction sought with a large enough effect; inconclusive = small, poorly fitted or top-dose-only effect, or another doubt; inactive = no such curve, though single readings can be large; an effect the other way counts as inactive or inconclusive.

SMILES	NTMT1 inhibitor	HTT-AS promoter	HTT promoter inh	FH mod	others
O=C(O)[C@H]1O[C@H](Oc2cc3oc(-c4ccccc4)cc(=O)c3c(O)c2O)[C@H](O)[C@@H](O)[C@H]1O	.	?	.	.
NCCOc1cc(C(=O)Nc2cc(OCCN)c3ccccc3n2)nc(C(=O)Nc2cc(OCCN)c3ccccc3n2)c1	22µM	/	/	?	NNMT inh=.
CCc1nn2c(=O)cc(COC(=O)C(c3ccccc3)c3ccccc3)nc2s1	.	.	.	.
Cc1ccc2c(c1)C=Cc1cc(C)ccc1C2c1cn(Cc2ccc(C(=O)Nc3nn[nH]n3)o2)c(=O)[nH]c1=S	.	/	/	.
COc1cc(CN(C(=O)c2cc3ccccc3oc2=O)C2CCS(=O)(=O)C2)cc(OC)c1OC (configuration not stated)	.	?	.	.
CCOC(=O)c1ccc(-c2ccc3ncnc(NCCc4cnc[nH]4)c3c2)o1	?	/	/	/	DYRK1A KinaseGlo=1.6µM
Cn1cc(-c2ccc(S(=O)(=O)n3ccc(/C=C/C(=O)Nc4ccccc4N)c3)cc2)cn1	.	/	/	.
O=C(O)c1c(-c2ccccc2)no[n+]1[O-]	.	/	/	/
Cc1noc(C)c1-c1ccc2ncnc(NCc3ccc(F)cc3)c2c1	.	/	/	/
OCc1ccc(-c2ccc3ncnc(NCCc4cnc[nH]4)c3c2)o1	?	/	/	/	DYRK1A KinaseGlo=23µM
CC(C)(C)Cn1c(N)nc2ccc(-c3[nH]c(C(C)(C)C)nc3-c3ccc(F)cc3)nc21	13µM	.	?	.	NNMT inh=14µM
COC(=O)C1=C(C)NC(C)=C(C(=O)O[C@@H]2CCCN(Cc3ccccc3)C2)[C@@H]1c1cccc([N+](=O)[O-])c1	?	.	?	?	NNMT inh=.
Cc1nc(C)c(-c2ccc3ncnc(NCCc4cnc[nH]4)c3c2)s1	?	/	/	/	DYRK1A KinaseGlo=26µM
Cc1nnsc1C(=O)Nc1ccc(-n2nc(C(F)(F)F)cc2C(F)(F)F)cc1	.	/	/	.
Cc1ccnc(N(C)C(=S)N2CCN(c3cccc(C(F)(F)F)c3)CC2)c1	.	/	/	/	Sfp qHTS opt=?;Bsub HM489 growth=?;Sfp gel opt=?;Sfp SAR2=?;HSD17B4 counter=.;ALDH1A1 counter=19µM
O=C(O)c1ccc(-c2ccc3ncnc(NCCc4cnc[nH]4)c3c2)o1	.	/	/	/	DYRK1A KinaseGlo=9.2µM
FC(F)(F)c1cnc(N2CCN(C(=S)Nc3cc(Cl)ccn3)CC2)c(Cl)c1	?	/	/	/	Sfp qHTS opt=9.4µM;Bsub HM489 growth=12µM;Sfp gel opt=?;Sfp SAR2=1.3µM;HSD17B4 counter=.;ALDH1A1 counter=3.8µM
